Results: PubChem BioAssay
Calls of active or inactive are those of the source.

Key:
[1] = small molecules captured by biotinylated probe aFSTL3 – biochemical, small-molecule microarray, fluorescence 635/667, stem cell growth factor project, primary screen (AID 1064); details: higher = more signal;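 note: measures binding of the biotinylated anti-FSTL3 antibody to printed compounds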
[2] = binders from COS7 lysate, DM2A8 probe, primary screen, torsin A project, cell lysate, small-molecule microarray, fluorescence 635/667 (AID 1065); details: higher = more signal, COS7 lysate expressing mutant human TOR1A
[3] = small molecules captured by biotinylated probe aFGF2 – biochemical, small-molecule microarray, fluorescence 635/667, stem cell growth factor project, primary screen (AID 1067); details: higher = more signal;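 note: measures binding of biotinylated aFGF2 protein to printed compounds on slides; z-score merges feature fluorescence and signal-to-noise across triplicate slides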
[4] = small molecules captured by biotinylated probe aFGF10 – biochemical, small-molecule microarray, fluorescence 635/667, stem cell growth factor project, primary screen (AID 1071); details: higher = more signal;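 note: score merges 667 nm spot intensity and signal to noise from triplicate slides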
[5] = molecular target: Neurogenic locus notch homolog protein 2 (Homo sapiens) (UniProt Q04721); assay: small molecules binding Notch2 protein – biochemical, small-molecule microarray, 635 nm fluorescence, stem cell growth factors, primary screen (AID 1073); details: higher = more signal
[6] = molecular target: Pro-neuregulin-1, membrane-bound isoform (Homo sapiens) (UniProt Q02297); assay: small molecules binding neuregulin-1 protein – biochemical, small-molecule microarray, fluorescence 635/667, psychiatric disease protein project, primary screen (AID 1075); details: NRG1 binding, 635 nm fluorescence, higher = more signal;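 note: score combines 667 nm spot fluorescence with signal to noise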
[7] = test system: Neuregulin-1 EGF-like domain; assay: small molecules binding NRG1 EGF domain – biochemical, small-molecule microarray, 635 nm fluorescence, primary screen (AID 1081); details: higher = more signal;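 note: binding of the protein to compounds printed on small-molecule microarray slides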
[8] = FRG1 expression reporter modulators in myotubes – cell-based, C2C12 myotubes, firefly/Renilla luciferase, luminescence, FRG1 inhibition for FSHD, primary screen (AID 1084); details: FRG1 promoter luciferase, higher = more signal, called active from +8 up or from −8 down
[9] = small molecules captured by biotinylated probe aFST – biochemical, small-molecule microarray, fluorescence 635/667, stem cell growth factor project, primary screen (AID 1086); details: higher = more signal;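 note: score merges 667 nm fluorescence with signal-to-noise of each printed compound spot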
[10] = binders of probe aHhip on microarray, primary screen, stem cell growth factor project, biochemical, small-molecule microarray, fluorescence 635/667 (AID 1087); details: higher = more signal;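 note: score merges spot fluorescence at 667nm with spot signal to noise ratio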

Chain of Neurogenic locus notch homolog protein 2 (Homo sapiens) (Q04721 whole entry, looked up, canonical isoform): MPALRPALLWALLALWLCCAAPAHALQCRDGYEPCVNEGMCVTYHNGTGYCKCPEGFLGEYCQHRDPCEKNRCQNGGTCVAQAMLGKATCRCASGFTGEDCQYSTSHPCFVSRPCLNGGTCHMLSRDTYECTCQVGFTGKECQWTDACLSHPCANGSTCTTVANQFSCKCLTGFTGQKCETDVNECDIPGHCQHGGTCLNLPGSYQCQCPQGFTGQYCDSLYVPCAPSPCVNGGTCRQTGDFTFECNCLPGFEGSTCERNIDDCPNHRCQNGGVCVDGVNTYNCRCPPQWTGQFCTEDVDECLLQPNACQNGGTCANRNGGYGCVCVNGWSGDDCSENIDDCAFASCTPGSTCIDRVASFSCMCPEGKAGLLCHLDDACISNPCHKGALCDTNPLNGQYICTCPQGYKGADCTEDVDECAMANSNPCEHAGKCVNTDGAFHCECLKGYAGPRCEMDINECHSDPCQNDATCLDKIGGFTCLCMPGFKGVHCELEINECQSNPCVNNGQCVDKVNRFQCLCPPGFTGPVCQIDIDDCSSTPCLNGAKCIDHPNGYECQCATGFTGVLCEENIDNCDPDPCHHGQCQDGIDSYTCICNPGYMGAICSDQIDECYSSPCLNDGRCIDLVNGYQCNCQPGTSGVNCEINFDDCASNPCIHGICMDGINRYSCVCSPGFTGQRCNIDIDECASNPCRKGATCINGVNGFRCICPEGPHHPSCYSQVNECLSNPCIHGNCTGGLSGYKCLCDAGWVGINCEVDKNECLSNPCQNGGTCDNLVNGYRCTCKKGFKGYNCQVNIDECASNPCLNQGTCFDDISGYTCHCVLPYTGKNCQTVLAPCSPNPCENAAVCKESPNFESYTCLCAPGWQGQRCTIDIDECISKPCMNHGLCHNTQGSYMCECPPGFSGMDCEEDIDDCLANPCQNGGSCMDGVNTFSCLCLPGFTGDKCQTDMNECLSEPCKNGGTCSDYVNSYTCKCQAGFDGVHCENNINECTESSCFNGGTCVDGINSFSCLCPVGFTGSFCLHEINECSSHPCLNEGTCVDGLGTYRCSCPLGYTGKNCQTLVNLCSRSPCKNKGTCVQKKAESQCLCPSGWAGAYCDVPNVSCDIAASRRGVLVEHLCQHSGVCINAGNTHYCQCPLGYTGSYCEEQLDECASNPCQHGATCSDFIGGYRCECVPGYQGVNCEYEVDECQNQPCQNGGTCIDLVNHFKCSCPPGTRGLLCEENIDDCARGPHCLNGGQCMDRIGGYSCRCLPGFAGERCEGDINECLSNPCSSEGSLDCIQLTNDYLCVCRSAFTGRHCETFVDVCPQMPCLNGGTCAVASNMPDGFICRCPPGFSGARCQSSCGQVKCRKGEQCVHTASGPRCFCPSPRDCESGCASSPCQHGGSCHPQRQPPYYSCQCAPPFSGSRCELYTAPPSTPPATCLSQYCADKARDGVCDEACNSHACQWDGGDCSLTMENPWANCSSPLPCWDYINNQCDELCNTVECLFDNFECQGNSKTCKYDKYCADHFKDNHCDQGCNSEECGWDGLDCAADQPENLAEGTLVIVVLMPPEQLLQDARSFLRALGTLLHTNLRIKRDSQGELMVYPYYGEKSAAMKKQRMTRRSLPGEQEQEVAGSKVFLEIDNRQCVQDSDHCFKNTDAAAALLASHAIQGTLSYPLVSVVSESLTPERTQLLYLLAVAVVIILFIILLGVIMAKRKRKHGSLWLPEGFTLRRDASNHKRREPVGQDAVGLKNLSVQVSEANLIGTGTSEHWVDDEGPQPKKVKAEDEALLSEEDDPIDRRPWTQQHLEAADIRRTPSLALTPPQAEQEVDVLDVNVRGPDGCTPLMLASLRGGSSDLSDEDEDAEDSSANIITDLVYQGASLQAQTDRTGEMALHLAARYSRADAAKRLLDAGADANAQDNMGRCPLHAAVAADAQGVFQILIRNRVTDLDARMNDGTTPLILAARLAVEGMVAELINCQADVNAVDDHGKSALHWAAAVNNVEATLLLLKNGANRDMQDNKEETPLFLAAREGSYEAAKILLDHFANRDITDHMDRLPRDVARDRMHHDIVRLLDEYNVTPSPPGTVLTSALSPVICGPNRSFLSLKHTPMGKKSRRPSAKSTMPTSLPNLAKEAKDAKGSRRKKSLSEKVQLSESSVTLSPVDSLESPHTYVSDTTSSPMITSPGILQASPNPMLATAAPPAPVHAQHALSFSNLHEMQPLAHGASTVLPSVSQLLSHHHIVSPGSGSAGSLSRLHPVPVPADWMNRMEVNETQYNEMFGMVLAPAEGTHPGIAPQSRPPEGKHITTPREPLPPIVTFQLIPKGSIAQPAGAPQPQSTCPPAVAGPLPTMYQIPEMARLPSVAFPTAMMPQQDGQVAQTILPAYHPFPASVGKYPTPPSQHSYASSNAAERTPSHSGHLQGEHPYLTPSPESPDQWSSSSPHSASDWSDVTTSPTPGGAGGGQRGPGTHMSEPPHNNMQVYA
Chain of Pro-neuregulin-1, membrane-bound isoform (Homo sapiens) (Q02297 whole entry, looked up, the tested form may be a part, canonical isoform): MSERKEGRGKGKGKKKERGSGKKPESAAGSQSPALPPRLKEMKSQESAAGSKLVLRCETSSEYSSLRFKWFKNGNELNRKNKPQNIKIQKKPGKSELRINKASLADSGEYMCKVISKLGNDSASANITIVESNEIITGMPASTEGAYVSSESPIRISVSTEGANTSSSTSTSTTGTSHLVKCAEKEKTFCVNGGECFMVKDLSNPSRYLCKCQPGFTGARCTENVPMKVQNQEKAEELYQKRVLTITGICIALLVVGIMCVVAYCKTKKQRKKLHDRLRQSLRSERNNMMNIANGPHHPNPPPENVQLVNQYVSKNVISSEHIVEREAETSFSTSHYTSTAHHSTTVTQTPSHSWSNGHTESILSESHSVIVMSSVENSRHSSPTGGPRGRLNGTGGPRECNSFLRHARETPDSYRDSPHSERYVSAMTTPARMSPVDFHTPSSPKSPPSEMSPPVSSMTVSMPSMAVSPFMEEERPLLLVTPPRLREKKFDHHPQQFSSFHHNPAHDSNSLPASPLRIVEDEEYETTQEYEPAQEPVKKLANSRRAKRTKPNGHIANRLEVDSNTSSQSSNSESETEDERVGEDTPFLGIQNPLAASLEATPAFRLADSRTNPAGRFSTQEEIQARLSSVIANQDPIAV

Row | Structure (SMILES) | composite z-score [1] | composite z-score [2] | composite z-score [3] | composite z-score [4] | composite z-score [5] | composite z-score [6] | composite z-score [7] | z-score [8] | composite z-score [9] | composite z-score [10]
1 | CO[C@H]([C@@H](C)[C@H](OC)c1ccccc1)[C@H](C)[C@@H](OC)[C@H](C)C(C)=O | -0.426 | -0.292 | -0.0785 | -0.154 | -0.448 | -0.383 | -0.944 | 0.425 (inactive) | 0.0432 | 2.49
2 | CCCNC(=O)OC[C@H]1O[C@H](CCON=C[C@@H](OC)[C@H](C)C=CCC(=O)OC)C=C[C@@H]1Oc1ccc(OC)cc1 | -0.479 | 0.698 | -0.136 | -0.192 | -0.0065 | -0.23 | 0.614 | 1.16 (inactive) | -0.0617 | -0.0672
3 | CCN1C(=O)[C@H]2[C@H]3[C@H](O)[C@H](O)CC(=NOC[C@@H](C)[C@H](OCc4ccccc4)C(C)C)[C@@H]3CC[C@H]2C1=O | -0.468 | 1.28 | -0.128 | 0.523 | 0.399 | 1.24 | 0.221 | 0.199 (inactive) | 0.0662 | -0.169
4 | C[C@@H]1CCC2C(=O)N(Cc3ccccc3)C[C@@H](O)CN2[C@H]1c1ccc(Br)cc1 (stereo not given in full) | -0.364 | 0.381 | -0.145 | 0.84 | -0.05 | 0.0596 | 0.963 | -0.765 (inactive) | -0.0584 | -0.0618
5 | CCN(CC)c1ccc(N2CC=CC34O[C@@H]5/C=C\CCC(C)OC(=O)C5[C@H]3C(=O)N(CCCO)[C@@H]4C2=O)cc1 (stereo not given in full) | 0.678 | 0.215 | -0.0766 | 0.408 | -0.659 | 0.63 | 1.58 | 0.957 (inactive) | -0.444 | -0.0237
6 | CC(=O)OC[C@H]1O[C@H](CC=NOC[C@@H](C)[C@H](OCc2ccccc2)C(C)C)C=C[C@@H]1OC(C)=O | -0.0055 | -0.141 | -0.087 | 0.0055 | -0.0224 | -0.254 | -0.712 | 0.183 (inactive) | -0.341 | -0.0645
7 | NCCCCCNC(=O)[C@@H]1C[C@@H]2C(=O)N3CCC[C@H]3C(=O)N2[C@@H]1c1cccc(OCCO)c1 | 2.37 | 2.1 | 0.103 | 0.349 | 0.185 | 1.86 | 1.26 | 0.76 (inactive) | 1.68 | 0.309
8 | CCCCCN1CC=CC23O[C@@H]4C=CCOC(=O)[C@@H]4[C@H]2C(=O)N(C(CO)C(C)C)[C@@H]3C1=O (stereo not given in full) | 0.232 | -1.58 | -0.141 | -0.495 | -1.15 | -0.694 | 0.657 | -0.0073 (inactive) | -0.357 | -0.15
9 | CCOC(=O)[C@H](Cc1ccccc1)NC(=O)CCC1CC(OC(=O)NCc2ccc3c(c2)OCO3)CC2(CCCC(COC(=O)NCc3cccc(C(F)(F)F)c3)O2)O1 (stereo not given in full) | -0.353 | 0.226 | -0.0985 | 0.0907 | 0.981 | 0.0527 | 0.481 | -0.0878 (inactive) | 0.348 | -0.0645
10 | COCCCNC(=O)[C@@]1(Sc2ccc(C)cc2)CC(=O)N(Cc2ccccc2)[C@@H]1c1ccc(CO)cc1I | 0.438 | 0.258 | 0.193 | -0.134 | -0.895 | 1.38 | -0.118 | -0.646 (inactive) | 0.458 | 0.0327
11 | O=C1[C@H]2[C@H]3[C@H](O)[C@H](O)CC(=NO[C@@H]4O[C@H](CO)[C@@H](O)[C@H](O)[C@H]4O)[C@H]3CC[C@H]2C(=O)N1Cc1ccccc1 | -0.658 | 0.0571 | -0.116 | 0.602 | 1.4 | -0.328 | 0.0944 | 0.632 (inactive) | 0.564 | 0.199
12 | C=C(COC)/C(=C/C[C@H](OC(=O)c1ccncc1)c1ccc(CO)o1)c1cc(C(=O)OC)ccc1OC | -0.393 | 0.649 | 0.0026 | 0.905 | 0.614 | 0.407 | 0.716 | 0.0676 (inactive) | 0.404 | -0.123
13 | CC(C)[C@@H](OCc1ccccc1)[C@H](C)C=NOC[C@@H](C)[C@H](OCc1ccccc1)C(C)C | -0.539 | 0.0717 | -0.164 | 0.31 | 0.303 | 0.106 | -0.44 | -0.108 (inactive) | -0.0889 | -0.131
14 | CC(CCN1CCc2nc(-c3ccccc3)c(-c3ccccc3)cc2C1)=NO[C@@H](C)c1cn([C@H](CO)Cc2ccccc2)nn1 | -0.261 | 0.608 | -0.143 | -0.0983 | -0.674 | 0.424 | 0.124 | -0.54 (inactive) | 0.0854 | -0.189
15 | C[C@@H](c1ccccc1)N1C(=O)[C@H]2[C@H]3[C@H](O)[C@H](O)CC(=NOC[C@@H](O)COCc4ccco4)[C@@H]3CC[C@H]2C1=O | 0.193 | 0.068 | -0.159 | -0.141 | -1.02 | -0.717 | -0.647 | -0.0058 (inactive) | 0.0275 | -0.137
16 | COc1cccc([C@H]2Oc3ccc(OC)cc3C(=NOC(C)CN3CCCc4nc(C)c(C)cc43)[C@@H]2O)c1 (stereo not given in full) | -0.437 | 0.15 | -0.0316 | 0.32 | 0.687 | 0.146 | 0.541 | 2.49 (inactive) | -0.055 | 0.154
17 | CO[C@@H]1COC(=O)CC=C[C@@H](C)COC(=O)[C@H](COCc2ccccc2)NC(=O)CC=C[C@H]1C | -0.611 | 2.32 | -0.162 | -0.903 | -0.75 | -0.698 | -0.0535 | -1.05 (inactive) | -0.268 | 0.0749

Row | Structure (SMILES) | composite z-score [1] | composite z-score [2] | composite z-score [3] | composite z-score [4] | composite z-score [5] | composite z-score [6] | composite z-score [7] | z-score [8] | composite z-score [9] | composite z-score [10]
18 | CC(C)(C)OC(=O)CC[C@]1(C(N)=O)COC(c2ccc(OCCCO)cc2)=N1 | 0.645 | 2.69 | 0.325 | 0.6 | 1.39 | 1.14 | 1.03 | 0.266 (inactive) | 1.19 | 0.462
19 | C=C(/C(=C/C[C@H](OC(C)=O)c1ccc(OCCO)cc1)c1cnc2ccccc2c1)C(C)C | -0.195 | 0.214 | -0.122 | 1.11 | 1.01 | 0.69 | 1 | 0.372 (inactive) | 0.182 | -0.333
20 | CC(C)=NOCc1ccc(-c2cc(-c3ccccc3)no2)cc1 | -0.474 | -0.191 | -0.0788 | 0.241 | 0.29 | -0.225 | 0.123 | -0.172 (inactive) | 0.0003 | -0.0296
21 | COc1ccc(O[C@@H]2[C@H](O)CO[C@H]2C=CC#Cc2ccccc2)cc1 | -0.389 | 0.511 | -0.159 | 0.0175 | -0.22 | 0.068 | -0.203 | -0.606 (inactive) | -0.182 | -0.0237
22 | Cc1cc2c(nc1C)CCCN2CC(O)CN1CCN(C)CC1 (stereo not given) | 0.499 | 0.382 | 0.0138 | 0.575 | 0.273 | 0.462 | 0.346 | -0.323 (inactive) | 0.758 | 0.744
23 | COCCOC(=O)N1C(=O)[C@@]2(c3cc(C#CC4(O)CCCCCC4)ccc31)[C@H](c1ccc(OCCO)cc1)N1[C@H](c3ccccc3)[C@H](c3ccccc3)OC(=O)[C@H]1[C@@H]2C(=O)NC[C@H](O)c1ccccc1 | -0.0536 | 1.11 | -0.0444 | 0.66 | 0.837 | 1.55 | 1.13 | -0.294 (inactive) | 0.29 | -0.0994
24 | C=C(/C(=C/C[C@@H](OC(=O)c1ccncc1)c1ccc(OCCO)cc1)c1cnc2ccccc2c1)C(C)C | -0.342 | -0.0128 | -0.186 | 0.128 | 0.772 | 0.562 | 0.694 | -2.27 (inactive) | 0.201 | 0.0206
25 | CO[C@@H]1COC(=O)CC=C[C@@H](C)[C@@H]2C=C[C@@H](O)[C@@H](COC(=O)CC=C[C@H]1C)O2 | -0.42 | 1.08 | -0.0861 | -0.251 | -0.716 | -0.688 | -0.523 | -0.969 (inactive) | -0.176 | -0.16
26 | COC(=O)CC=C[C@H](C)[C@@H](OCc1ccccc1Br)C(C)C | -0.188 | 0.398 | -0.191 | 0.189 | 0.0089 | -0.252 | -0.334 | -0.749 (inactive) | -0.0799 | -0.306
27 | C[C@@H](c1ccccc1)N1C(=O)[C@H]2[C@H]3[C@H](O)[C@H](O)CC(=NNC(=O)OCc4ccccc4)[C@H]3CC[C@H]2C1=O | 0.512 | 0.16 | -0.129 | 0.201 | 0.382 | -0.207 | -0.451 | 0.0168 (inactive) | 0.366 | -0.236
28 | O=C1[C@H]2[C@H]3[C@H](O)[C@H](O)CC(=NO[C@@H]4O[C@H](CO)[C@@H](O)[C@H](O)[C@H]4O)[C@@H]3CC[C@H]2C(=O)N1Cc1ccccc1 | -0.466 | 1.08 | -0.074 | 0.312 | 0.595 | -0.516 | -0.9 | -0.7 (inactive) | 0.756 | -0.0994
29 | COC(=O)[C@@]1(Cc2ccccc2)[C@H]2c3cc(C(=O)N4CCCC4)n(Cc4ccccn4)c3C[C@H]2CN1C(=O)c1ccccc1 | 0.731 | 0.415 | 0.589 | 1.14 | 1.52 | 2.18 | 1.35 | 2.5 (inactive) | 1.65 | 0.257
30 | CN(C)c1ccc(C(O)C2C=CC3C(=O)N(c4ccccc4)C(=O)C3N2Nc2ccccc2F)cc1 (stereo not given) | 0.357 | -0.159 | -0.0422 | 0.208 | 1.46 | 0.86 | 1.25 | 3.64 (inactive) | 0.957 | -0.212
31 | CC(C)(C)N1CC=CC23O[C@@H]4C=CCCOC(=O)C4[C@H]2C(=O)N(CCCCCO)[C@@H]3C1=O (stereo not given in full) | -0.0873 | 1.48 | -0.183 | 0.448 | 0.366 | -0.0196 | 1.28 | -0.85 (inactive) | -0.443 | 0.0156
32 | O=C1[C@H]2[C@H]3[C@H](O)[C@H](O)CC(=NO[C@@H]4O[C@H](CO)[C@@H](O)[C@H](O)[C@H]4O)[C@H]3CC[C@H]2C(=O)N1C1CCCCC1 | -0.332 | 1.49 | -0.0659 | -0.0948 | 0.028 | -0.197 | 0.995 | -0.225 (inactive) | 0.276 | 0.841
33 | COCCCNC(=O)[C@]1(CCC(=O)OC(C)(C)C)N=C(c2ccc(OCCCO)cc2)O[C@@H]1c1ccccc1N=[N+]=[N-] | 0.0081 | 1.27 | 0.15 | 0.891 | 1.33 | 1.62 | 1.36 | 3.15 (inactive) | 1.51 | 0.107
